High-throughput results from PubChem.
A549 tox: Nrf2 qHTS screen for inhibitors: counterscreen for cytotoxicity; A549 ARE-Fluc cells, CellTiter-Fluor viability, 18-24 h; 0.16% of 390,000 active; Potency, µM (series often up to 46 µM), most hits filed as inhibitors
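A549 ARE_Fluc cells in 5% FBS OPTI-MEM were exposed to compounds in concentration-response for 18-24 h at 37 deg C. Viability was read by CellTiter-Fluor fluorescence (Ex 405/Em 525) after 30 min, before the luciferase read.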
12-LOX inh: Primary qHTS assay for inhibitors of human arachidonate 12S-lipoxygenase (ALOX12): Round 2; Polyunsaturated fatty acid lipoxygenase ALOX12 (Homo sapiens), P18054; purified 12hLO, xylenol orange hydroperoxide absorbance; Potency, µM (highest dose often 108 µM), actives largely listed as inhibitors; 1.1% of 580,000 active; AID 1671190, 2021
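Purified human 12hLO (150 nM final) in 25 mM Hepes, 0.01% Triton X-100, pH 7.0 was preincubated 15 min at room temperature with compound. Then 40 uM arachidonic acid was added, 30 min. Hydroperoxide was read by Fe-XO absorbance ratio 573/405 nm.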
ERG Ets-DNA blk: qHTS for Small Molecule Inhibitors of the ERG Ets/DNA interaction; fluorescence polarization, His-ERG Ets domain / labelled DNA; Potency, µM (series often up to 76.9 µM), actives largely listed as inhibitors; AID 624246, 2012; Transcriptional regulator ERG (Homo sapiens), P11308; 0.028% of 370,000 active; active = well fitted inhibition curve with a large enough effect in the polarisation, with a control signal flat; inconclusive = small, poorly fitted or top-dose-only effect, or effect the other way, or a change in a side signal; inactive = no such curve, though single readings can be large or run the other way; the % refers to the polarisation;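 also: polarization taken with two DNA probes labelled with fluorescein and Texas red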
Target sequence (P11308 whole entry, looked up, the tested form may be a part): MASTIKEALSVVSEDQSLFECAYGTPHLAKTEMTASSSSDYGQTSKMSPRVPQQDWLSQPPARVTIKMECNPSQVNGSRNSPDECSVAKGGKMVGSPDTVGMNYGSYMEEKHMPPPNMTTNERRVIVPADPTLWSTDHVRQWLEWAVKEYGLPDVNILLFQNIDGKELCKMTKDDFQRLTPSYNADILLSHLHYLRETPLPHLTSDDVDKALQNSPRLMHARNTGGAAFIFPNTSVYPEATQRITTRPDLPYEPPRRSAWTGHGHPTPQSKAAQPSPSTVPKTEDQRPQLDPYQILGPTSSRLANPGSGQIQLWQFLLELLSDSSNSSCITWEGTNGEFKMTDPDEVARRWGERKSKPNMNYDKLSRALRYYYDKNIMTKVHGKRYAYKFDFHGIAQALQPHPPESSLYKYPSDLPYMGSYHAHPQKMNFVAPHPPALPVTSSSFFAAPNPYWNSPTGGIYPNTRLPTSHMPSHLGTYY
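His-tagged ERG Ets domain (1 uM in the protein solution; 300mM KCl, 50mM Tris-HCl, 1mM EDTA, 1mM DTT, pH 7.5) received compound, then a probe mix of 5 nM fluorescein-DNA and 100nM Texas-615-DNA. Fluorescence polarization was read for both dyes.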
Nrf2 activator: qHTS of Nrf2 Activators. AREc32 ARE-luciferase reporter (MCF7-derived line), luminescence, 24 h. Potency, µM (doses to about 46.1 µM), usual class: activators. 0.31% of 410,000 active. AID 624171, 2012; also: nearly all actives have a fitted effect of over 65% in size
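ARE-driven firefly luciferase activity in AREc32 cells measured after a 24 hr compound exposure at 37 deg C, using Steady-Glo reagent and a 30 min room-temperature hold.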
Nrf2 inh: Nrf2 qHTS screen for inhibitors; A549 ARE-Fluc reporter, luciferase luminescence, 18-24 h; 2.1% of 360,000 active; Potency, µM (highest dose often 46 µM), usual class: inhibitors; also: nearly all actives have a fitted effect of over 60% in size
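Two sequential reads on A549 ARE_Fluc cells exposed to compound for 18-24 h: a CellTiter-Fluor fluorescence read for viability, then a luciferase luminescence read for Nrf2/ARE activity.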
LDHA inh: qHTS assay for inhibitors of human lactate dehydrogenase; L-lactate dehydrogenase A chain (Homo sapiens), P00338; purified LDHA, NADH/diaphorase-resazurin fluorescence; active compounds read low; activity change, % (values are at about 110 or 230 µM); 0.15% of 480,000 active; AID 1347041, 2019; in the data active = activity change below about -30%; inconclusive = mostly about -25% to -30%
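Human LDH5 (2 nM) was incubated with 0.06 mM NADH and 0.2 mM pyruvate for 5 min at room temperature in Tris pH 7.4. Remaining NADH was coupled through diaphorase/resazurin, and resorufin fluorescence was read at 0 and 20 min.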
Numbers stand for hits; - = inactive; ? = inconclusive; . = not tested or not shown; ! = not confirmed by another sample; [ ] = dose if it differs, or a comment. Rows were chosen to be rich in hits. Some 2.7% of all compounds tested hit in one or more screens of this group. Unless noted, calls follow the shape of the dose curve; as a rule, active = well fitted curve in the direction sought with a large enough effect; inconclusive = small, poorly fitted or top-dose-only effect, or another doubt; inactive = no such curve, though single readings can be large; an effect the other way counts as inactive or inconclusive.

SMILES	A549 tox	12-LOX inh	ERG Ets-DNA blk	Nrf2 activator	Nrf2 inh	LDHA inh
O=C(Cn1nc(Cc2cccnc2)c2ccccc2c1=O)N1CCN(c2ccccn2)CC1	-	-	-	-	-	-
Cc1ccc(Oc2nc3ccccn3c(=O)c2/C=C(\C#N)c2nc3ccccc3s2)c(C)c1	-	3.98µM	-	-	-	-
CCCCCC(=O)Nc1cccc(C2=NOC3(C2)C[C@@H](C(N)=O)N(C(=O)CC(c2ccccc2)c2ccccc2)C3)c1 (stereo partly drawn)	?	-	-	-	21µM	-
COCC(=O)N(CCN(C)C)Cc1cc2cc3c(cc2nc1Cl)OCO3	-	-	-	-	-	-
CCCc1c(C(=O)OCC)sc(N)c1C#N	-	-	-	-	?	-
C[C@@H](NS(=O)(=O)c1ccccc1)c1onc(-c2cccnc2)c1C(=O)O	.	-	.	.	.	.
COCCNC(=O)c1ccc(-n2c(-c3ccccc3)cc3c2CCCCC3)cc1	-	-	-	15.8µM	?	-
Cc1nn(C(=O)C2CCCN2S(=O)(=O)c2ccc(F)cc2)c(C)c1Sc1ccccc1 (stereo not drawn)	.	-	.	.	.	-34
Cc1cc(NS(=O)(=O)c2ccc(NC(=O)c3ccc(Cl)cc3Cl)cc2)no1	-	-	-	-	-	-
CC(CCc1ccc(O)cc1)NCCC(c1ccccc1)c1ccccc1 (stereo not drawn)	-	-	-	-	-	-
O=C(NC1(c2ccccc2)CCC1)c1cc(=O)[nH]c2ccccc12	.	11µM	.	.	.	-
COc1ccc2scc(N3CCN(Cc4ccccc4)CC3)c(=O)c2c1	.	?	.	.	.	-
O=C1NCc2ccccc2CC12CCCN(Cc1ccnc3ccccc13)C2 (stereo not drawn)	.	22µM	.	.	.	.
CCOC(=O)N1CCN(C(C(=O)O)c2c[nH]c3ccc(OC)cc23)CC1 (stereo not drawn)	.	?	.	.	.	-
CNC(=O)[C@@H](c1ccccc1F)N1CCC[C@H]1C(=O)NC1CC1	.	25.1µM	.	.	.	.
CCC(=O)c1ccccc1OCCCN1CCC(Cc2ccccc2)CC1	-	6.3µM	-	-[9.22 µM]	-	-
O=C(Nc1cccc2ccccc12)/C(Cl)=C/c1ccccc1	-	-	-	10µM	.	-
CC(NC(=O)CSc1nc2cc([N+](=O)[O-])ccc2o1)c1ccc(F)cc1F (stereo not drawn)	.	?	.	.	.	-
Cc1ccc(C(=O)NCc2ccco2)cc1S(=O)(=O)N1CCCCC1	-	?	.	-	-	-
CCSc1nc(N)c(C#N)c(-c2ccco2)c1C#N	-	-	-	-	?	-
O=C(/C=C/c1ccco1)NCC1OCCc2ccccc21 (stereo not drawn)	-	45µM	-	-	-	-
COc1ccc(OC)c(-c2csc(NC(=O)c3nn(C(C)C)c(=O)c4ccccc34)n2)c1	.	-	.	.	.	-
Cc1cccc(C2(c3cccc(C)c3)CC2C(=O)N/N=C/C=C/c2ccccc2)c1 (stereo not drawn)	.	-	.	.	.	-
Cc1cc(C)c2nc(-c3ccc(C)c(C)c3)cc(C(=O)O)c2c1	.	?	.	.	.	-
CC(=O)OCC(=O)[C@@]1(O)[C@H](C)C[C@H]2[C@@H]3CCC4=CC(=O)C=C[C@]4(C)[C@@]3(F)[C@@H](O)C[C@@]21C	-	-	-	-	?	-
SMILES	A549 tox	12-LOX inh	ERG Ets-DNA blk	Nrf2 activator	Nrf2 inh	LDHA inh
O=C(/C=C/c1cccc(O)c1)c1ccc(F)cc1	.	44.7µM	.	.	.	-
COCCn1c(=S)[nH]c2cc(C(=O)N3CCN(Cc4ccc5c(c4)OCO5)CC3)ccc2c1=O	-	-	-	-	?	-
N#Cc1nc(-c2ccccc2F)oc1N1CCN(C(=O)c2cccs2)CC1	.	-	.	.	.	-
CCC(C(=O)OCC(=O)c1c(N)n(CC(C)C)c(=O)n(C)c1=O)c1ccccc1 (stereo not drawn)	-	-	-	-	23µM	-
CN(C)c1ccc(C(N)=S)cc1	.	15.8µM	.	.	.	-
COc1ccc2oc(-c3ccc(NC(=O)c4ccc(N5CCOCC5)c([N+](=O)[O-])c4)cc3)nc2c1	-	-	-	-	-	-
Cc1ccc(S(=O)(=O)C2(S(=O)(=O)c3ccc(C)cc3)CC2)cc1	-	-	-	-	23µM	-
O=C(CC(=O)c1ccccc1)Nc1ccccc1C(F)(F)F	-	-	-	-	16µM	-
COc1cccc(N2CCN(C(=O)Cn3cnc4onc(-c5ccc(F)cc5)c4c3=O)CC2)c1	-	?	-	-	16µM	-
O=C(Nc1ccc(Cl)c(Cl)c1)Nc1nnc(-c2ccncc2)o1	.	.	.	.	.	-
COc1ccc(C(=O)NCCn2cc(SCc3cccc(F)c3)c3ccccc32)cc1OC	-	-	-	-	23.1µM	-
COc1cccc(NC(=O)Cc2c(C)c3c(O)cc(C)cc3oc2=O)c1	.	?	.	.	.	-
CCOC(=O)c1sc(NC(=O)c2ccncc2)c(C#N)c1C	?	?	-	-	23µM	-
O=C(c1cccs1)N1C[C@@H](O)[C@H](n2cc(C3CC3)nn2)C[C@@H]1c1ccc(Cl)cc1	.	?	.	-	.	-
CN(C)c1oc(/C=C/c2ccccc2)nc1C#N	?	-	-	7.94µM	?	-
COc1ccc(C2SCC(=O)N2CCc2ccc(OC)c(OC)c2)cc1 (stereo not drawn)	-	-	-	-	23µM	-
Cc1nc(CCNC(=O)Cc2ccsc2)no1	.	35µM	.	.	.	.
CCCCCCCCN1C(=O)[C@H](CC(=O)NCc2ccc(C)o2)C[C@@]2(C(=O)OC)CCCCC=C12	.	35µM	.	-	.	-
O=C(CN1CCCC1)Nc1ccccc1Sc1ccccc1	-	-	-	-	-	-
CC1=C(C(=O)OCc2ccc3c(c2)OCO3)C(c2ccccc2)NC(=O)N1 (stereo not drawn)	-	-	.	-	8.2µM	-
Clc1ccc(/C=C/c2ccnc3ccccc23)cc1	.	.	.	.	.	-
Cc1ccc(CNC(=O)c2ccccc2NC(=O)Cn2c(C)cc(C)c(C#N)c2=O)o1	.	?	.	.	.	-
CCN1C(=O)[C@H]2[C@@H](c3ccc(OC)cc3)N[C@]3(CCCN(Cc4cccn4C)C3=O)[C@H]2C1=O	.	?	.	-	.	-
Cc1ccc(NC(=O)CC(C)n2ccnc2)cc1Cl (stereo not drawn)	.	-	.	.	.	-
CCOC(=O)c1cc(-c2cccnc2)nn1-c1ccccc1	-	-	-	-	12µM	-
CCCN(CCC)CCNC(=O)c1cc2c(-c3ccc(Cl)cc3)nn(C)c2s1	23µM	?	-	-	23µM!	-
CCOC(=O)c1cc2c(C)cc(C)cc2[nH]1	.	?	.	.	.	-
COc1cc(OC)cc(C(=O)NC(=S)Nc2ccc3c4c(cccc24)CC3)c1	-	?	-	-	.	-
Cc1ccccc1CN1CCN(CC(=O)NCCCN2CCN(c3ccc(F)cc3)CC2)C1=O	-	?	-	-	12µM	-
CC1CCN(S(=O)(=O)c2ccc(C(=O)N3CCCC(C(F)(F)F)C3)cc2)CC1 (stereo not drawn)	-	-	-	-	21µM	-
